Hits are enriched below; roughly 3.2% of the tested compounds scored in any of these assays.
AMA1 RON2 block = disrupts binding of P. falciparum AMA1 to RON2; AID 720542; AlphaScreen AMA1-biotinylated RON2 peptide binding; 360,000 tested, 0.2% active; Potency, µM (top dose mostly 58.2 µM), without a hit: at the highest dose activity change, negative = inhibition, most hits filed as inhibitors;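 also: 0% = vehicle wells and -100% = peptide control; nearly all actives have a fitted effect of over 45% in size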
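AMA1 (3D7) with his tag at 25 nM final met compounds first, then biotinylated RON2 peptide at 25 nM; detection used donor plus acceptor beads, 10 µg/mL apiece, read by AlphaScreen after 30 min at room temperature.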
RE007 growth inh = less growth of the S. pombe RE007 Vpr strain. 360,000 tested, 0.21% active. S. pombe RE007 Vpr strain, BacTiter-Glo ATP luminescence, 24 h. Potency, µM (doses to about 92.2 µM), for the others: top-dose activity change, negative = less growth, hits mostly inhibitors; active = well fitted falling curve with a large enough effect; inconclusive = small, poorly fitted or top-dose-only effect; inactive = no such curve, though single readings can be large or run the other way; also: nearly all actives have a fitted effect of over 50% in size
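Fission yeast RE007 carrying one integrated HIV-1 vpr copy, seeded at OD 0.01 in PMG+AL medium with 23 nL pinned compound. Grown 24 h at 30 degrees; viability read by BacTiter-Glo luminescence after 5 min.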
LmPK inhibitor = blocks Leishmania mexicana pyruvate kinase activity | 290,000 tested, 0.37% active | purified LmPK, Kinase-Glo ATP luminescence, 1 h | AID 1721 | Potency, µM (doses to about 57.5 µM), without a hit: at the highest dose activity change, negative = inhibition, actives largely listed as inhibitors | Q27686
Target sequence (Q27686 whole entry, looked up): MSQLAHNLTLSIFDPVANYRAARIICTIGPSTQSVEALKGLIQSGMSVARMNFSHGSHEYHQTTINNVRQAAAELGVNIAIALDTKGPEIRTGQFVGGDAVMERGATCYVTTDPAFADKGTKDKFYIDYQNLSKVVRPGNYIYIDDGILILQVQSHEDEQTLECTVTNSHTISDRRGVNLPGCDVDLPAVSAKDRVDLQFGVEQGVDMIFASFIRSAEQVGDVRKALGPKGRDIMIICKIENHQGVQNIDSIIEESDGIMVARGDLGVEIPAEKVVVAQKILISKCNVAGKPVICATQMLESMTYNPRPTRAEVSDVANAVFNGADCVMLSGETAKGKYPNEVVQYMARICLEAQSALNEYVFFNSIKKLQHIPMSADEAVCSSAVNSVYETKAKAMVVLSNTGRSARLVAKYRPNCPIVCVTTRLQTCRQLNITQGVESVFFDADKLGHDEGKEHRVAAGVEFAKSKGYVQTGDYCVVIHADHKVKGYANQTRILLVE
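0.1 nM LmPK, 0.5 mM PEP, 0.1 mM ADP; 50 mM imidazole pH 7.2, 7 mM MgCl2, 50 mM KCl; 1 h RT. Kinase-Glo luminescence readout, normalized to no-enzyme (full inhibition) and uninhibited wells.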
TbPYK inhibitor = T. brucei pyruvate kinase inhibition. TbPYK enzyme, Kinase-Glo Plus ATP luminescence, 45 min. Potency, µM (series often up to 76.8 µM), for inactives: at the top dose activity, negative = inhibition, hits mostly inhibitors. 410,000 tested, 0.12% active; also: nearly all actives have a fitted effect of over 50% in size
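Quantitative HTS: titrated library compounds versus trypanosomal pyruvate kinase in TEA buffer (pH 7.2) containing KCl, MgCl2, BSA and Tween-20. Reactions were initiated with ADP, 130 uM final. Kinase-Glo Plus luminescence was read after 45 min at RT.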
Sm TGR inh = S. mansoni TGR enzyme inhibition | 360,000 tested, 3% active | Potency, µM (top dose mostly 114 µM), for inactives: top-dose activity change, negative = inhibition, usual class: inhibitors | purified TGR, DTNB reduction, TNB absorbance 405 nm | AID 485364; also: nearly all actives have a fitted effect of over 60% in size
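TGR 20 nM + NADPH 100 uM (dispensed conc.), cpd preinc 15 min RT; start with NADPH (500 uM addition) then DTNB (15 mM addition). Kinetic TNB absorbance, 405 nm filter. Four-parameter Hill fit across titration.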
Active calls of the source: *; u = inconclusive; x = no result given; [ ] = dose if it differs, or a comment. Unless noted, calls follow the shape of the dose curve; as a rule, active = well fitted curve in the direction sought with a large enough effect; inconclusive = small, poorly fitted or top-dose-only effect, or another doubt; inactive = no such curve, though single readings can be large; an effect the other way counts as inactive or inconclusive. Unless noted, % is scaled to controls: 0 for no effect and ±100 for the full control effect; potency is read from the fitted curve at half-maximal effect.

SMILES	AMA1 RON2 block	RE007 growth inh	LmPK inhibitor	TbPYK inhibitor	Sm TGR inh
O=C(CSc1nnnn1Cc1ccccc1)NCC(=O)c1ccccc1	12.2%	2.2%	-1.3%	4.2%	50.1µM*
COc1ccc(C(=S)NCS(=O)(=O)c2ccc(C)cc2)cc1	-3.4%[11.6 µM]	2.5%	5.0%	-2.1%	2.51µM*
CC(N)C(=O)NCC(=O)NC1CSSCC(C(=O)O)NC(=O)C(CO)NC(=O)C(C(C)O)NC(=O)C(Cc2ccccc2)NC(=O)C(C(C)O)NC(=O)C(CCCCN)NC(=O)C(Cc2c[nH]c3ccccc23)NC(=O)C(Cc2ccccc2)NC(=O)C(Cc2ccccc2)NC(=O)C(CC(N)=O)NC(=O)C(CCCCN)NC1=O (centres undefined)	x	x	x	2.2%	x
NC(=O)c1ccc(-c2nc(-c3ccc4c(c3)OCCO4)c(-c3ccccn3)[nH]2)cc1	x	x	x	0.0%	x
O=C(CCn1cccn1)Nc1ccc(Br)cc1F	x	x	x	0.5%	-2.4%
O=C1/C(=C/C=C/c2ccco2)SC(=S)N1c1ccc(O)cc1	u	-15.4%	3.4%	-9.2%	4.47µM*
CS/C(=C\[N+](=O)[O-])Nc1ccc(F)cc1	5.9%	-24.6%	2.6%	3.2%	0.251µM*
CN(Cc1ccncc1)C1CC(=O)N(c2ccc(Cl)cc2)C1=O (centres undefined)	-4.6%	50.1µM*	1.6%	1.6%	u
O=C(Cc1ccc(S(=O)(=O)N2CCOCC2)s1)NCC(=O)Nc1ccccc1Br	-4.5%	10.4%	x	-0.9%	56.2µM*
CC(=O)C1=C(C)OC(N)=C(C#N)C1c1ccco1 (centres undefined)	24.5%	-15.1%	17.0%	-13.1%	12.6µM*
COc1ccccc1/C=C1/C(=O)ON=C1C	-1.1%	15.4%	2.8%	-28.4%	-12.9%
Oc1ccc2ccccc2c1CN1CCN(c2ccccc2F)CC1	-5.1%	2.8%	0.0%	2.2%	11.2µM*
COc1ccc([N+](=O)[O-])cc1NC(=S)Nc1ccccc1	-0.4%	-3.9%	-14.3%	-1.2%	28.2µM*
CC(NC(=O)c1ccc(F)cc1)c1nc2ccccc2[nH]1 (centres undefined)	x	x	x	-5.1%	-2.1%
CCN(CC)CCN1C(=O)C(=O)/C(=C(/O)c2ccc(OC)cc2)C1c1cccs1 (centres undefined)	x	x	-5.5%	x	44.7µM*
CNC(CC(=O)c1ccc([N+](=O)[O-])cc1)C(Cl)(Cl)Cl (centres undefined)	-10.7%	12.6µM*	-10.9%	12.6µM*	0.447µM*
O=C(O)c1ccc2c3n(nc2c1)-c1ccc(Cl)cc1CO3	43.2%	-4.6%	u	-9.2%	17.7%
O=C(O)CCCC(=O)Nc1ccccc1SCCS(=O)(=O)c1ccc(Cl)cc1	10.1%	0.5%	8.8%	-10.9%	39.8µM*
CCCCc1nc2c(c3c1C[C@H](C)OC3)CN(S(=O)(=O)c1ccc(C#N)cc1)CC2	x	x	-6.7%[11.5 µM]	x	x
CCN1/C(=C/c2ccc3ccccc3[n+]2CC)C=Cc2ccccc21	u	22.4µM*	14.1µM*	31.6µM*	u
COc1ccc(CCC(=O)NCc2nc3cccnc3n2Cc2ccc(OC)cc2)cc1	x	x	x	-3.5%	5.3%
CC(=O)c1cc(-c2ccc(F)cc2)n(CCC(=O)Nc2nc3c(C)cccc3s2)c1C	x	x	x	7.2%[15.4 µM]	-2.4%
O=C(NCc1ccc2c(c1)CCN2C(=O)c1ccccc1)c1ccco1	x	x	x	-14.8%	-11.5%
O=C(CSc1nc2c(c(=O)n1-c1ccc(Cl)cc1)SCC2)NCc1ccco1	-6.4%	7.6%	2.2%	-8.6%	u
Cc1ccc(N2C(=O)C3C4C=CC(CC4)C3C2=O)cc1[N+](=O)[O-] (centres undefined)	-4.4%	-10.9%	35.7%	1.2%	50.1µM*
SMILES	AMA1 RON2 block	RE007 growth inh	LmPK inhibitor	TbPYK inhibitor	Sm TGR inh
CCOC(=O)N/N=C\C=C\c1ccco1	-11.9%	8.7%	1.4%	-4.5%	22.4µM*
CN(c1ccccc1)S(=O)(=O)c1ccc(NC(=O)c2nc(S(C)(=O)=O)ncc2Cl)cc1	3.8%	11.6%	-13.9%	30.3%	1.26µM*
COc1cc2c(cc1NC(=O)COc1cc(C)ccc1C)oc1ccccc12	x	x	x	2.2%	2.8%
COc1ccc(C2CC(=O)c3cnc(NC(=O)c4ccco4)nc3C2)cc1 (centres undefined)	-10.5%	-2.4%	-2.0%	0.4%	-14.5%
Brc1ccc2nc(SCCOc3ccccc3)[nH]c2c1	x	x	x	1.4%	-1.0%
COc1ccc(Nc2ncnc3c2c(-c2ccccc2)cn3-c2ccc(C)c(Cl)c2)cc1OC	x	x	x	-3.3%	9.4%
CCCCc1nc2ccccc2n2c(-c3ccc(OC)cc3)c3c(=O)n(C)c(=O)n(C)c3c12	x	x	x	2.3%	0.3%
CCOc1cc(/C=C2/C(=O)NC(=O)N(c3ccc(CC)cc3)C2=O)ccc1OC(=O)c1cccs1	-9.3%	1.1%	-0.8%	-15.3%	35.5µM*

From PubChem BioAssay
